Measurements taken from the supplement of paper PMC4166925.
± gives the standard deviation of the averaged measurements. Whole data set: some 33,000 sequences, median “E-score (dimensionless, -0.5 to 0.5)” near -0.049, cut for the highest 2% near 0.37. For the sample, the highest values were picked, then their nearest neighbours and some sequences at random.

What follows are sequences tested on T1, PmTbr T-box DNA-binding domain (GST fusion) (assay: PBM E-score of 8-mer (E-score (dimensionless, -0.5 to 0.5)); Tbr is Tbrain of the sea star Patiria miniata (Pm) or the sea urchin Strongylocentrotus purpuratus (Sp); higher = stronger binding preference). Conditions: the construct has about 5 more residues each side.
T1 sequence: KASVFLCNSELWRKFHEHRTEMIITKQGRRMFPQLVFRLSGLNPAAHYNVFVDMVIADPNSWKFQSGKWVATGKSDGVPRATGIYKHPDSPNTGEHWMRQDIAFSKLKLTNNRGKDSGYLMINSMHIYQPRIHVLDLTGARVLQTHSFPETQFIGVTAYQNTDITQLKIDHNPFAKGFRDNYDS
Outline: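 Primer extension turned Universal Agilent oligonucleotide arrays double-stranded. They were incubated with 200 nM protein in PBS (pH 7.5); the protein was a GST-fused Tbr T-box DNA-binding domain expressed in BL21 E. coli at 20 °C and purified on glutathione. Every ungapped 8-mer was scored from the scanned, quantified probe intensities, and the Universal PBM Analysis Suite gave each an enrichment E-score averaged over duplicate arrays.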

Row | Sequence | PBM E-score of 8-mer
1 | CTTCTGGC | -0.0431 ± 0.0062
2 | CACACTTA | 0.4445 ± 0.0038
3 | AGGTGAGG | 0.428 ± 0.013
4 | ACCTCCGA | 0.253 ± 0.033
5 | AAGGTGAG | 0.452 ± 0.0046
6 | ACACATAG | 0.268 ± 0.022
7 | CACTAGGG | -0.15 ± 0.031
8 | GCCTCTGA | 0.0009 ± 0.067
9 | GCAAGCCA | -0.221 ± 0.037
10 | ACGTCGAC | 0.115 ± 0.035
11 | CGTGTCCC | -0.0561 ± 0.065
12 | CATTACCA | -0.0668 ± 0.0072
13 | GGTGATAC | 0.364 ± 0.025
14 | CGTGAGAC | 0.258 ± 0.044
15 | AGATAGCT | -0.0197 ± 0.1
16 | AGGCTCTG | -0.0891 ± 0.012
17 | ACTCGAAC | -0.0874 ± 0.031
18 | CACACACG | 0.181 ± 0.059
19 | ATGGCACC | 0.387 ± 0.011
20 | CGGTGTCC | -0.00395 ± 0.072
21 | ATGTGACG | 0.31 ± 0.02
22 | AGTGAGAT | 0.287 ± 0.016
23 | AGACCTTG | -0.174 ± 0.013
24 | GAGGTGGA | 0.0566 ± 0.0027
25 | GAGCTAGA | -0.00238 ± 0.087
26 | GTGCGACA | 0.412 ± 0.021

Row | Sequence | PBM E-score of 8-mer
27 | ACATGGTG | 0.243 ± 0.0055
28 | ATGCGTCA | 0.161 ± 0.013
29 | CCCTAGGG | -0.16 ± 0.025
30 | AGTGTGCC | 0.125 ± 0.0018
31 | AGTGCCAA | 0.3809 ± 0.0024
32 | AGCGAAAA | 0.0819 ± 0.093
33 | AGGTGACT | 0.31 ± 0.015
34 | ATTCCTCC | -0.291 ± 0.034
35 | AGTGTGAT | 0.463 ± 0.0063
36 | AGCGCGAT | 0.291 ± 0.0076
37 | CACGTGAC | 0.315 ± 0.0075
38 | AGGTGGGA | 0.418 ± 0.01
39 | TCAAATGA | -0.203 ± 0.019
40 | GCACCAGA | -0.03 ± 0.061
41 | TGCTCCAA | -0.162 ± 0.04
42 | ACCTCACA | 0.423 ± 0.0099
43 | ATAGGCAT | -0.337 ± 0.021
44 | ATATGTGA | 0.24 ± 0.064
45 | CCGCGAAA | 0.305 ± 0.027
46 | GACCTCGC | 0.0974 ± 0.064
47 | CGTCACAA | 0.175 ± 0.033
48 | CTGTCAGA | 0.211 ± 0.014
49 | CGCGACAG | 0.308 ± 0.014
50 | TAGGGTAA | -0.0929 ± 0.022
51 | AGCGTCCT | -0.167 ± 0.046
52 | CGTGCCAA | 0.324 ± 0.0048

Row | Sequence | PBM E-score of 8-mer
53 | GTGTCACA | 0.445 ± 0.0066
54 | GGGTATTA | -0.139 ± 0.091
55 | AGCCACGG | -0.119 ± 0.013
56 | AGGTGATA | 0.468 ± 0.0054
57 | GTGTGATA | 0.46 ± 0.006
58 | CGTGTCAG | 0.31284 ± 0.00018
59 | GAGTTGCC | 0.0293 ± 0.068
60 | CACGACAC | 0.314 ± 0.0061
61 | GTCCCCAA | -0.071 ± 0.1
62 | CCTTCCAC | 0.0992 ± 0.017
63 | CTTATGGC | -0.0928 ± 0.041
64 | GTGTGTCA | 0.348 ± 0.02
65 | CTCACCAC | 0.209 ± 0.054
66 | ACGAATTG | 0.0628 ± 0.039
67 | ACGAGGTC | -0.113 ± 0.027
68 | AGATAGAT | -0.217 ± 0.015
69 | GAGTGAGA | 0.334 ± 0.017
70 | AAAGGTGG | 0.234 ± 0.084
71 | CCAGTGTC | 0.0539 ± 0.05
72 | GCCATGTA | -0.101 ± 0.045
73 | ACAACACT | 0.37 ± 0.016
74 | GGCTTAAA | -0.302 ± 0.016
75 | AATAGGTC | -0.258 ± 0.012
76 | ATCCCCAA | -0.227 ± 0.063
77 | ATCGAAAC | -0.0958 ± 0.024
78 | CGTTAACG | 0.266 ± 0.015

Row | Sequence | PBM E-score of 8-mer
79 | AGTTGACC | -0.231 ± 0.009
80 | AAGGGTGA | 0.19 ± 0.0034
81 | GTTAGGCA | -0.0852 ± 0.013
82 | CAAGCATG | -0.0451 ± 0.032
83 | CACTGTGG | -0.16 ± 0.098
84 | AACCTTAC | -0.000525 ± 0.043
85 | GTGCTAAC | 0.453 ± 0.0072
86 | ACGAAGTG | 0.291 ± 0.018
87 | CGGTATAC | -0.0592 ± 0.023
88 | TGACACCA | 0.427 ± 0.02
89 | ACACCCCA | 0.382 ± 0.015
90 | TATGTCAA | 0.0912 ± 0.063
91 | AGCCCCGC | -0.0835 ± 0.072
92 | CGCCTGTC | 0.303 ± 0.026
93 | TGTGATAA | 0.406 ± 0.046
94 | ATGCGAAC | 0.13 ± 0.018
95 | CATAGATA | -0.161 ± 0.051
96 | CACCTGGG | 0.361 ± 0.029
97 | AGTTGTTG | 0.195 ± 0.0086
98 | AAACACCC | 0.227 ± 0.027
99 | CAGTGTTA | 0.322 ± 0.0036
100 | GTAGCCCA | -0.311 ± 0.012
101 | AGTGAGAA | 0.421 ± 0.025
102 | GTGTCGCA | 0.415 ± 0.0083
103 | CTATACCA | -0.205 ± 0.013
104 | AGTGTCAA | 0.447 ± 0.0063

Row | Sequence | PBM E-score of 8-mer
105 | CCCACTCG | 0.0373 ± 0.049
106 | TAGGGTCA | -0.0997 ± 0.066
107 | AAGTGCTG | 0.283 ± 0.0071
108 | GCACTTCC | 0.365 ± 0.021
109 | CATAGTAG | -0.286 ± 0.031
110 | AGAAGGGA | -0.301 ± 0.082
111 | AGGAGGTG | 0.428 ± 0.0078
112 | AACGTGCG | 0.345 ± 0.029
113 | GGACGCAC | -0.0479 ± 0.052
114 | AGAAGGGC | -0.11 ± 0.013
115 | GACGCGTA | 0.0611 ± 0.022
116 | GATCACAC | 0.451 ± 0.014
117 | GTGAGAAA | 0.458 ± 0.012
118 | GTCCAACA | 0.198 ± 0.045
119 | ATCACTTC | 0.293 ± 0.015
120 | ATGTGTGG | 0.3184 ± 0.0012
121 | ATGTCAAG | -0.0802 ± 0.059
122 | CGACTTGC | 0.161 ± 0.025
123 | GAGAACCC | -0.0803 ± 0.011
124 | TCAATGCA | -0.268 ± 0.037
125 | GCTGTCAC | 0.3624 ± 0.0017
126 | AACCTCGC | 0.196 ± 0.035
127 | CACCTGTC | 0.4274 ± 0.0023
128 | AAACATTG | -0.0327 ± 0.00054
129 | GAGACACA | 0.053 ± 0.046
130 | AGCACCCT | 0.309 ± 0.031

Row | Sequence | PBM E-score of 8-mer
131 | CAGATGCG | -0.135 ± 0.048
132 | ACCAAGTA | 0.0125 ± 0.031
133 | GCTTGTGA | 0.187 ± 0.0082
134 | GGGCGTGA | 0.429 ± 0.0092
135 | CCTCGCAA | 0.118 ± 0.0037
136 | CCAGGTGC | 0.379 ± 0.014
137 | GCCGACAA | 0.116 ± 0.04
138 | ACTTCTCC | -0.0311 ± 0.0014
139 | CCGACGCA | -0.0454 ± 0.012
140 | ATCACCAA | 0.17 ± 0.016
141 | CACCTGCA | 0.4 ± 0.0099
142 | CCTAGCAC | 0.3709 ± 0.0033
143 | CGCGAAAC | 0.355 ± 0.0087
144 | AGTTGTGA | 0.387 ± 0.017
145 | TGACCTCA | 0.0125 ± 0.0081
146 | AAATAGGA | -0.294 ± 0.053
147 | AGATGCCA | -0.00611 ± 0.051
148 | ACGTGACA | 0.385 ± 0.023
149 | CCCACCCG | 0.105 ± 0.0088
150 | AGTTGTCG | 0.309 ± 0.0099
151 | CTACATGA | -0.0685 ± 0.044
152 | GACAGCGC | 0.0941 ± 0.072
153 | CAGGTGAA | 0.1748 ± 0.0016
154 | CAAGTGCC | 0.284 ± 0.029
155 | GGTTAACA | 0.255 ± 0.026
156 | CTCACAAC | 0.3462 ± 0.0029

Row | Sequence | PBM E-score of 8-mer
157 | CGCACCGA | 0.0275 ± 0.11
158 | CTGCGAAC | 0.324 ± 0.013
159 | CAGCGTGA | 0.266 ± 0.0088
160 | CTCACCGA | 0.00965 ± 0.039
161 | GCCACCCC | 0.208 ± 0.0084
162 | GTGTGAGA | 0.4583 ± 0.0027
163 | GTACCTAC | -0.272 ± 0.061
164 | AAATAGGG | -0.0426 ± 0.12
165 | CGTGTGTA | 0.00111 ± 0.014
166 | ACTGACAC | 0.379 ± 0.012
167 | CACAGCGA | 0.0526 ± 0.053
168 | CTCGCTAC | 0.0679 ± 0.05
169 | ACTGCGAC | 0.0881 ± 0.0041
170 | ACCTTATA | 0.221 ± 0.084
171 | GGGGTGTA | 0.175 ± 0.0049
172 | AGGGTGAT | 0.197 ± 0.018
173 | CCACCTAC | 0.273 ± 0.049
174 | AAGGGTGT | 0.399 ± 0.018
175 | ATTAGCAC | 0.417 ± 0.016
176 | GACCTCCC | -0.178 ± 0.0044
